In the supplement of paper PMC12645437, “Orthogonal IMiD-Degron Pairs Induce Selective Protein Degradation in Cells” (ACS Chemical Biology, 2025):
Over roughly 8,300 sequences, “log2 fold change of degron read counts, EGFP-low vs EGFP+ sorted cells (limma voom), compound-induced degradation” has its median near -1.1; the highest 2% begin near 3.2. The full list was thinned out, with the highest values kept by preference.

Target: T1, CRBN, Q96SW2
T1 chain: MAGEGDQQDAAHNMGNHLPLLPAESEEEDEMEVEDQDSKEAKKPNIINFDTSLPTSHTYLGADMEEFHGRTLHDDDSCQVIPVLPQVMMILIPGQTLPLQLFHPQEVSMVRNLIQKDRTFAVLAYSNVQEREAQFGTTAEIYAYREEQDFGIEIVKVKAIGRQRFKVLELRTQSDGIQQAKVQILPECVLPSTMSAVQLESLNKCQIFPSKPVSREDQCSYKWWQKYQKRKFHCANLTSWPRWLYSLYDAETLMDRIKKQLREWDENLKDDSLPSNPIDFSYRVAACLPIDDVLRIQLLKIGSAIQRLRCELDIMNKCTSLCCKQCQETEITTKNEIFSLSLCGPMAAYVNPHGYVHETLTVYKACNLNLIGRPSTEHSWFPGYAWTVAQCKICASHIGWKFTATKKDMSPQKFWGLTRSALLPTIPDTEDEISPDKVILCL
Experiment: log2 fold change of degron read counts, EGFP-low vs EGFP+ sorted cells (limma voom), compound-induced degradation; higher = more compound-induced degradation of the degron-EGFP fusion; degrons are variants of IKZF1/3 zinc finger 2; compound dose not given here
Conditions: Jurkat, 18 h

[1] = compound: compound 19 (5-tert-butyl-thalidomide)
[2] = compound: compound 22 (5-morpholino-thalidomide)
[3] = compound: compound 33 (diphenyl IMiD analogue)
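Note: pooled lentiviral library of zinc finger degron-EGFP fusions in mCherry-positive Jurkat cells, FACS-sorted after compound exposure, with degron abundance counted by next-generation sequencing.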

B1: 46F_47I_49P_50Q_52G_53A_54D_55F_67L_, Q9UKT9 (peptide)
chain: FICPQCGADFTQKGNLLRHIKL
log2 fold change of degron read counts [1]: -3.68
log2 fold change of degron read counts [2]: -2.36
log2 fold change of degron read counts [3]: -1.84
log2 fold change of degron read counts (compound: thalidomide): -2.04

B2: 46F_47F_49P_50I_52G_53H_54L_55F_67L_, Q9UKT9 (peptide)
chain: FFCPICGHLFTQKGNLLRHIKL
log2 fold change of degron read counts [1]: -0.994
log2 fold change of degron read counts [2]: -0.746
log2 fold change of degron read counts [3]: -0.828
log2 fold change of degron read counts (compound: thalidomide): -1.02

B3: 46L_47L_49E_50I_52G_53F_54F_55C_67L_, Q9UKT9 (peptide)
chain: LLCEICGFFCTQKGNLLRHIKL
log2 fold change of degron read counts [1]: -0.357
log2 fold change of degron read counts [2]: -0.957
log2 fold change of degron read counts [3]: -0.00991
log2 fold change of degron read counts (compound: thalidomide): 0.351

B4: 46F_47M_49D_50I_52G_53A_54M_55F_67L_, Q9UKT9 (peptide)
chain: FMCDICGAMFTQKGNLLRHIKL
log2 fold change of degron read counts [1]: -1.51
log2 fold change of degron read counts [2]: -1.89
log2 fold change of degron read counts [3]: 0.647
log2 fold change of degron read counts (compound: thalidomide): -1.45

B5: 46F_47G_49P_50I_52G_53R_54Q_55F_67L_, Q9UKT9 (peptide)
chain: FGCPICGRQFTQKGNLLRHIKL
log2 fold change of degron read counts [1]: 2.87
log2 fold change of degron read counts [2]: 0.813
log2 fold change of degron read counts [3]: 0.341
log2 fold change of degron read counts (compound: thalidomide): -0.4

B6: 46L_47E_49P_50I_52G_53F_54V_55C_67L_, Q9UKT9 (peptide)
chain: LECPICGFVCTQKGNLLRHIKL
log2 fold change of degron read counts [1]: -0.508
log2 fold change of degron read counts [2]: -0.452
log2 fold change of degron read counts [3]: 1.81
log2 fold change of degron read counts (compound: thalidomide): 2.84

B7: 46F_47R_49P_50V_52G_53A_54Y_55F_67L_, Q9UKT9 (peptide)
chain: FRCPVCGAYFTQKGNLLRHIKL
log2 fold change of degron read counts [1]: -0.775
log2 fold change of degron read counts [2]: 0.429
log2 fold change of degron read counts [3]: 1.02
log2 fold change of degron read counts (compound: thalidomide): 1.64

B8: 46L_47H_49E_50I_52G_53F_54Q_55C_67L_, Q9UKT9 (peptide)
chain: LHCEICGFQCTQKGNLLRHIKL
log2 fold change of degron read counts [1]: 2.39
log2 fold change of degron read counts [2]: 2.27
log2 fold change of degron read counts [3]: 1.7
log2 fold change of degron read counts (compound: thalidomide): 1.64

B9: 46L_47C_49N_50Q_52G_53F_54N_55C_67L_, Q9UKT9 (peptide)
chain: LCCNQCGFNCTQKGNLLRHIKL
log2 fold change of degron read counts [1]: -2
log2 fold change of degron read counts [2]: -2.61
log2 fold change of degron read counts [3]: -2.13
log2 fold change of degron read counts (compound: thalidomide): -1.77

B10: 46F_47T_49D_50V_52G_53A_54R_55F_67L_, Q9UKT9 (peptide)
chain: FTCDVCGARFTQKGNLLRHIKL
log2 fold change of degron read counts [1]: 0.31
log2 fold change of degron read counts [2]: 1.8
log2 fold change of degron read counts [3]: 0.304
log2 fold change of degron read counts (compound: thalidomide): 1.36

B11: 46F_47F_49E_50I_52G_53H_54R_55F_67L_, Q9UKT9 (peptide)
chain: FFCEICGHRFTQKGNLLRHIKL
log2 fold change of degron read counts [1]: -1.06
log2 fold change of degron read counts [2]: -1.44
log2 fold change of degron read counts [3]: -1.47
log2 fold change of degron read counts (compound: thalidomide): -1.72

B12: 46F_47D_49P_50I_52G_53A_54V_55F_67L_, Q9UKT9 (peptide)
chain: FDCPICGAVFTQKGNLLRHIKL
log2 fold change of degron read counts [1]: 0.604
log2 fold change of degron read counts [2]: 0.176
log2 fold change of degron read counts [3]: 1.99
log2 fold change of degron read counts (compound: thalidomide): 1.81

B13: 46F_47T_49N_50V_52G_53A_54P_55F_67L_, Q9UKT9 (peptide)
chain: FTCNVCGAPFTQKGNLLRHIKL
log2 fold change of degron read counts [1]: 0.145
log2 fold change of degron read counts [2]: 1.49
log2 fold change of degron read counts [3]: 0.972
log2 fold change of degron read counts (compound: thalidomide): 1.51

B14: 46F_47F_49E_50V_52G_53A_54P_55F_67L_, Q9UKT9 (peptide)
chain: FFCEVCGAPFTQKGNLLRHIKL
log2 fold change of degron read counts [1]: 4
log2 fold change of degron read counts [2]: 3.18
log2 fold change of degron read counts [3]: 1.98
log2 fold change of degron read counts (compound: thalidomide): 1.73

B15: 46F_47T_49E_50V_52G_53A_54P_55F_67L_, Q9UKT9 (peptide)
chain: FTCEVCGAPFTQKGNLLRHIKL
log2 fold change of degron read counts [1]: 2.16
log2 fold change of degron read counts [2]: 3.25
log2 fold change of degron read counts [3]: 1.81
log2 fold change of degron read counts (compound: thalidomide): 2.71

B16: 46F_47C_49N_50V_52G_53A_54P_55F_67L_, Q9UKT9 (peptide)
chain: FCCNVCGAPFTQKGNLLRHIKL
log2 fold change of degron read counts [1]: 1.3
log2 fold change of degron read counts [2]: 0.686
log2 fold change of degron read counts [3]: -0.00676
log2 fold change of degron read counts (compound: thalidomide): 0.263

B17: 46F_47N_49E_50V_52G_53A_54P_55F_67L_, Q9UKT9 (peptide)
chain: FNCEVCGAPFTQKGNLLRHIKL
log2 fold change of degron read counts [1]: 2.7
log2 fold change of degron read counts [2]: 1.8
log2 fold change of degron read counts [3]: 0.0261
log2 fold change of degron read counts (compound: thalidomide): 0.847

B18: 46F_47F_49E_50V_52G_53A_54D_55F_67L_, Q9UKT9 (peptide)
chain: FFCEVCGADFTQKGNLLRHIKL
log2 fold change of degron read counts [1]: -0.0497
log2 fold change of degron read counts [2]: 0.23
log2 fold change of degron read counts [3]: -0.854
log2 fold change of degron read counts (compound: thalidomide): -0.804

B19: 46F_47H_49E_50V_52G_53A_54P_55F_67L_, Q9UKT9 (peptide)
chain: FHCEVCGAPFTQKGNLLRHIKL
log2 fold change of degron read counts [1]: 3.54
log2 fold change of degron read counts [2]: 3.17
log2 fold change of degron read counts [3]: 2.03
log2 fold change of degron read counts (compound: thalidomide): 1.38

B20: 46F_47D_49E_50V_52G_53A_54P_55F_67L_, Q9UKT9 (peptide)
chain: FDCEVCGAPFTQKGNLLRHIKL
log2 fold change of degron read counts [1]: 0.668
log2 fold change of degron read counts [2]: -1.2
log2 fold change of degron read counts [3]: -1.15
log2 fold change of degron read counts (compound: thalidomide): -0.746

B21: 46F_47I_49E_50V_52G_53A_54P_55F_67L_, Q9UKT9 (peptide)
chain: FICEVCGAPFTQKGNLLRHIKL
log2 fold change of degron read counts [1]: 2.03
log2 fold change of degron read counts [2]: 3.48
log2 fold change of degron read counts [3]: 2.78
log2 fold change of degron read counts (compound: thalidomide): 3.17

B22: 46F_47A_49E_50V_52G_53A_54P_55F_67L_, Q9UKT9 (peptide)
chain: FACEVCGAPFTQKGNLLRHIKL
log2 fold change of degron read counts [1]: 3.19
log2 fold change of degron read counts [2]: 1.62
log2 fold change of degron read counts [3]: -0.375
log2 fold change of degron read counts (compound: thalidomide): 0.871

B23: 46F_47S_49E_50V_52G_53A_54P_55F_67L_, Q9UKT9 (peptide)
chain: FSCEVCGAPFTQKGNLLRHIKL
log2 fold change of degron read counts [1]: 2.89
log2 fold change of degron read counts [2]: 2.01
log2 fold change of degron read counts [3]: 0.358
log2 fold change of degron read counts (compound: thalidomide): 1.1

B24: 46F_47M_49D_50V_52G_53A_54C_55F_67L_, Q9UKT9 (peptide)
chain: FMCDVCGACFTQKGNLLRHIKL
log2 fold change of degron read counts [1]: -1.81
log2 fold change of degron read counts [2]: -1.41
log2 fold change of degron read counts [3]: 0.979
log2 fold change of degron read counts (compound: thalidomide): -1.1

B25: 46F_47I_49N_50Q_52G_53A_54E_55F_67L_, Q9UKT9 (peptide)
chain: FICNQCGAEFTQKGNLLRHIKL
log2 fold change of degron read counts [1]: -3.37
log2 fold change of degron read counts [2]: -3.09
log2 fold change of degron read counts [3]: -2.19
log2 fold change of degron read counts (compound: thalidomide): -1.75

B26: 46F_47H_49E_50I_52G_53A_54W_55F_67L_, Q9UKT9 (peptide)
chain: FHCEICGAWFTQKGNLLRHIKL
log2 fold change of degron read counts [1]: -0.982
log2 fold change of degron read counts [2]: -1.57
log2 fold change of degron read counts [3]: -0.784
log2 fold change of degron read counts (compound: thalidomide): -2.02

B27: 46F_47Y_49E_50V_52G_53A_54P_55F_67L_, Q9UKT9 (peptide)
chain: FYCEVCGAPFTQKGNLLRHIKL
log2 fold change of degron read counts [1]: 3.69
log2 fold change of degron read counts [2]: 3.45
log2 fold change of degron read counts [3]: 2.63
log2 fold change of degron read counts (compound: thalidomide): 1.63

B28: 46F_47C_49E_50V_52G_53A_54P_55F_67L_, Q9UKT9 (peptide)
chain: FCCEVCGAPFTQKGNLLRHIKL
log2 fold change of degron read counts [1]: 3.23
log2 fold change of degron read counts [2]: 2.09
log2 fold change of degron read counts [3]: 0.726
log2 fold change of degron read counts (compound: thalidomide): 1.26

B29: 46F_47Q_49E_50V_52G_53A_54P_55F_67L_, Q9UKT9 (peptide)
chain: FQCEVCGAPFTQKGNLLRHIKL
log2 fold change of degron read counts [1]: 3.05
log2 fold change of degron read counts [2]: 3.49
log2 fold change of degron read counts [3]: 1.41
log2 fold change of degron read counts (compound: thalidomide): 3.53

B30: 46F_47R_49E_50V_52G_53A_54D_55F_67L_, Q9UKT9 (peptide)
chain: FRCEVCGADFTQKGNLLRHIKL
log2 fold change of degron read counts [1]: -1.68
log2 fold change of degron read counts [2]: -1.6
log2 fold change of degron read counts [3]: 1.33
log2 fold change of degron read counts (compound: thalidomide): 0.331

B31: 46F_47G_49E_50V_52G_53A_54P_55F_67L_, Q9UKT9 (peptide)
chain: FGCEVCGAPFTQKGNLLRHIKL
log2 fold change of degron read counts [1]: 0.82
log2 fold change of degron read counts [2]: -0.556
log2 fold change of degron read counts [3]: -1.51
log2 fold change of degron read counts (compound: thalidomide): -1.08

B32: 46F_47W_49E_50V_52G_53A_54P_55F_67L_, Q9UKT9 (peptide)
chain: FWCEVCGAPFTQKGNLLRHIKL
log2 fold change of degron read counts [1]: 3.08
log2 fold change of degron read counts [2]: 2.92
log2 fold change of degron read counts [3]: 1.89
log2 fold change of degron read counts (compound: thalidomide): 1.01

B33: 46F_47V_49E_50V_52G_53A_54P_55F_67L_, Q9UKT9 (peptide)
chain: FVCEVCGAPFTQKGNLLRHIKL
log2 fold change of degron read counts [1]: 2.23
log2 fold change of degron read counts [2]: 3.61
log2 fold change of degron read counts [3]: 2.24
log2 fold change of degron read counts (compound: thalidomide): 3.07

B34: 46F_47L_49E_50V_52G_53A_54P_55F_67L_, Q9UKT9 (peptide)
chain: FLCEVCGAPFTQKGNLLRHIKL
log2 fold change of degron read counts [1]: 2.39
log2 fold change of degron read counts [2]: 2.45
log2 fold change of degron read counts [3]: 2.33
log2 fold change of degron read counts (compound: thalidomide): 2.97

B35: 46F_47R_49E_50V_52G_53A_54P_55F_67L_, Q9UKT9 (peptide)
chain: FRCEVCGAPFTQKGNLLRHIKL
log2 fold change of degron read counts [1]: 3.45
log2 fold change of degron read counts [2]: 3.6
log2 fold change of degron read counts [3]: 3.39
log2 fold change of degron read counts (compound: thalidomide): 3.62
